Source: PubChem BioAssay (NCI)
Where “and” joins values, the source holds several entries; their conditions need not be identical. Equal entries are not always repeated. About 79,000 compounds went through this panel and 15% of them were active in at least one assay; those are over-represented in the sample as a whole. Rule as the data show it: active = growth inhibition above about 70%; inactive = the rest.

Columns and labels:
[1] = NCI Yeast Anticancer Drug Screen. Data for the rad50 strain (AID 155);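 also: 0% = growth of vehicle-only cultures of the same strain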; details: S. cerevisiae rad50 strain growth inhibition, hits give high values; at 50.0 µM unless noted
Method in brief: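 Vehicle-treated cultures provide the reference for the growth inhibition reported for compound-exposed, repair-deficient yeast.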

[2] = NCI Yeast Anticancer Drug Screen. Data for the mec2-1 strain (AID 157); details: S. cerevisiae mec2-1 strain, hits give high values; at 50.0 µM unless noted
Method in brief: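 Cells of the genetically defined mec2-1 yeast strain are incubated with test compound. Inhibition of growth is calculated against vehicle-treated controls.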

[3] = NCI Yeast Anticancer Drug Screen. Data for the sgs1 mgt1 strain (AID 161);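 also: 0% = growth of cultures given vehicle only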; details: S. cerevisiae sgs1 mgt1 strain, hits give high values; at 50.0 µM unless noted
Method in brief: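 Inhibition of yeast growth, normalised to vehicle-treated controls, is reported for a strain bearing genetic alterations in DNA damage repair.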

[4] = NCI Yeast Anticancer Drug Screen. Data for the cln2 rad14 strain (AID 165);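 also: 0% = growth equal to vehicle treated cultures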; details: S. cerevisiae cln2 rad14 strain, hits give high values; at 50.0 µM unless noted
Method in brief: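 The screen exposed genetically defined yeast (cln2 rad14) to test compounds and scored growth inhibition relative to vehicle-treated controls.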

[5] = NCI Yeast Anticancer Drug Screen. Data for the bub3 strain (AID 167); details: S. cerevisiae bub3 mutant strain, hits give high values; at 50.0 µM unless noted
Method in brief: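 Mutant yeast screening strain plus compound; vehicle-treated cultures serve as the 0% inhibition reference.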

[6] = NCI Yeast Anticancer Drug Screen. Data for the mlh1 rad18 strain (AID 175); details: S. cerevisiae mlh1 rad18 strain growth inhibition, hits give high values; at 50.0 µM unless noted
Method in brief: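 Compound-treated yeast growth, normalised to vehicle controls. Strain bears defined DNA repair mutations.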

Measured: growth inhibition

O=C(/C=C/c1ccc(O)c(O)c1)OC1CC(O)(C(=O)O)CC(O)C1O (configuration not stated) (tested in a mixture with another compound)
inactive: [1] -26.6% | [2] -13.9% | [3] -9.35% | [4] -17.1% | [5] 4% | [6] -12.3%

O=S(=O)(Cc1nc2ccccc2[nH]1)Cc1nc2ccccc2[nH]1
inactive: [1] -3.4% | [2] 4.25% | [3] 14.8% | [4] -7.25% | [5] 4.95% | [6] 9.3%

CC(=O)OC1CCC2(C)C3CCC4(C)C(C(C)CCCC(C)C)CCC4C3C3CC32C1 (configuration not stated)
inactive: [1] 30.6% | [2] -21.8% | [3] 29.1% | [4] 3.95% | [5] -3.05% | [6] 0.1%

O=C1c2ccccc2C(=O)C1c1ccc2ccccc2n1
inactive: [1] 7.85% | [2] -7.95% | [3] 3.35% | [4] 2.6% | [5] 7.05% | [6] -7.95%

COc1ccc(N2C(=O)C/C(=C/c3ccc(C(C)C)cc3)C2=O)cc1
inactive: [1] 9.35% | [2] -0.05% | [3] 11.9% | [4] -60% | [5] -13.8% | [6] 9.15%

COc1ccc(-c2sc(C)nc2O)cc1
inactive: [1] 7.75% | [2] 2.35% | [3] 0.3% | [4] -20.8% | [5] -15.5% | [6] 7.2%

Cc1cc(NC(=O)C(=O)Cc2nc3ccccc3s2)ccc1Cl
inactive: [1] 25.9% | [2] 12.7% | [3] 21.9% | [4] 43.9% | [5] 10.9% | [6] 19.1%

N.N.N.N.O=C([O-])O.O=C([O-])[O-].[Co+3]
inactive: [1] 2.15% | [2] 3.4% | [3] 12.1% | [4] 26.9% | [5] 24.2% | [6] 8.95%

O=C1CCc2nc(-c3ccccc3)ncc21
inactive: [1] 9.25% | [2] 0% | [3] 1.95% | [4] -5.55% | [5] -2.2% | [6] -0.8%

O=C1c2cccc3cc([N+](=O)[O-])cc(c23)C(=O)N1C(CO)(CO)CO
inactive: [1] 29.9% | [2] 12.6% | [3] 30.1% | [4] 27.5% | [5] 16% | [6] -4.45%

Cc1ccc(-c2nc3ccc(Cl)cc3[nH]2)cc1
inactive: [1] -10.7% | [2] 9.1% | [3] 41.6% | [4] 17.1% | [5] 30.1% | [6] 42.1%

NC(=S)N/N=C1/CN(c2ccc(Cl)c(Cl)c2)CC(=O)C1c1nc2ccccc2s1 (configuration not stated)
inactive: [1] 49.1% | [2] 28.6% | [3] 53% | [4] 26.1% | [5] -0.65% | [6] 52.2%

O=P1(NC23CC4CC(CC(C4)C2)C3)OC(CCl)=NC1c1ccc(C2N=C(CCl)OP2(=O)NC23CC4CC(CC(C4)C2)C3)cc1 (configuration not stated)
inactive: [1] -56.6% | [2] -32.7% | [3] -34.3% | [4] -12.8% | [5] -35.1% | [6] -57.2%

CNC(=O)C1C(=O)NC(=O)C1=C1CCCC1 (configuration not stated)
inactive: [1] 11.2% | [2] -1.1% | [3] 4.8% | [4] -58.8% | [5] 8.1% | [6] -14.6%

O=C(OC(c1ccccc1)C(c1ccccc1)N1CCOCC1)c1ccc([N+](=O)[O-])cc1 (configuration not stated)
inactive: [1] 54.8% | [2] 8.3% | [3] 55.4% | [4] -4.9% | [5] 17.1% | [6] 54.6%

CC(C)(CO)C(O)C(=O)NN (configuration not stated)
inactive: [1] -2.8% | [2] 2.95% | [3] 8.6% | [4] -6.25% | [5] -3.9% | [6] 3.25%

NC(=O)CC[n+]1ccccc1
inactive: [1] 11.1% | [2] -29.3% | [3] 6.5% | [4] 11.7% | [5] -19.4% | [6] 7.2%

CC(=O)C(C)(CCN(C)C)c1ccccc1 (configuration not stated)
inactive: [1] 6.5% | [2] 4.4% | [3] 7.45% | [4] -10.3% | [5] 6.55% | [6] 12.8%

NC(=O)C1(N2CCCC2)CCN(Cc2ccccc2)CC1
inactive: [1] -9.2% | [2] -18.9% | [3] -17.6% | [4] -1.6% | [5] -10.6% | [6] -15.8%

CC1=C(c2ccccc2)C(c2ccccc2)=C(C)C1=NNc1ccc([N+](=O)[O-])cc1[N+](=O)[O-]
inactive: [1] 10.6% | [2] 11.8% | [3] 0.8% | [4] 16.4% | [5] -3.25% | [6] 1.4%

C[C@@]1(O)C2CC3CC1(c1ccccc1)CC(/C3=N/O)/C2=N\O (some centres not stated)
inactive: [1] -14.3% | [2] -17.6% | [3] -1.8% | [4] 26.2% | [5] -16.7% | [6] 8.3%

OC1(C2NCCc3ccccc32)CCN(CCc2ccccc2)CC1 (configuration not stated)
inactive: [1] 21.8% | [2] 10.7% | [3] 25.5% | [4] 20.2% | [5] 2.95% | [6] 8.9%

ON=C(c1ccccn1)c1ccccn1
inactive: [1] 11.1% | [2] -7.6% | [3] 7.05% | [4] 4.35% | [5] -8.25% | [6] 3.8%

FC(F)(F)C1CCCCC1[Si](C1CCCCC1C(F)(F)F)C1CCCCC1C(F)(F)F (configuration not stated)
inactive: [1] 32.8% | [2] -11.2% | [3] 13.7% | [4] 10.5% | [5] -5.55% | [6] 5.7%

CN(CCO)c1ccccc1
inactive: [1] -12.3% | [2] -14.8% | [3] -40.4% | [4] -17.9% | [5] -48.4% | [6] -8%

O=C(C[n+]1csc2ccccc21)c1ccccc1
inactive: [1] 9% | [2] 15.3% | [3] 17.1% | [4] 20.4% | [5] 30.4% | [6] 3.8%

CC(C)(C)OC(=O)C(=[N+]=[N-])C(=O)OC(C)(C)C
inactive: [1] 8.75% | [2] 1.5% | [3] 2.3% | [4] -28.5% | [5] -7.15% | [6] 17.7%

C=C(C)C(=NC(C)(C)C)Nc1ccc(C(=O)OCC)cc1
inactive: [1] -8.3% | [2] -5.6% | [3] -11.8% | [4] -21.2% | [5] -24.1% | [6] -45.6%

COc1ccc2occ(CCC(=O)O)c2c1
inactive: [1] 6.4% | [2] -0.75% | [3] -2.25% | [4] -25.9% | [5] -1.1% | [6] 6.9%

COc1ccc(NS(=O)(=O)c2ccc(NC(CNC(C)S(=O)(=O)O)S(=O)(=O)O)cc2)cc1 (configuration not stated)
inactive: [1] 18.1% | [2] 5.75% | [3] 29.3% | [4] 52.5% | [5] -0.85% | [6] 36.5%

O=c1[nH]c(=O)n(C2CC(O)C(CO)O2)cc1C#Cc1c(F)c(F)c(F)c(F)c1F (configuration not stated)
inactive: [1] -17.2% | [2] -11.7% | [3] -16.4% | [4] 11.8% | [5] -13.8% | [6] 2.2%

CC1(C)COC(=S)N1
inactive: [1] -3% and -28.6% | [2] 6.85% and -21.8% | [3] 0.5% and -14.8% | [4] 11.4% and -25.3% | [5] 9.55% and -26.9% | [6] 19.1% and -27.2%

CC(CC(=O)O)(CC(=O)O)C(=O)O
inactive: [1] 16.1% | [2] -17.9% | [3] -28.9% | [4] 12.6% | [5] -29.4% | [6] -22.9%

Cc1ccc2c(c1)C1(c3ccc(Cl)cc3Cl)Oc3ccc(C)cc3C(c3ccc(Cl)cc3Cl)(O2)O1
inactive: [1] -1.5% | [2] 1.5% | [3] 3.1% | [4] -4.65% | [5] -2.7% | [6] 16.6%

O=P1(O)c2ccccc2Nc2cc(C(F)(F)F)ccc21
inactive: [1] 24.1% | [2] -8.25% | [3] -9.8% | [4] 8.7% | [5] -9.85% | [6] -49.4%

O=S1(=O)CCC12CC1c3ccccc3C2c2ccccc21 (configuration not stated)
inactive: [1] -6.1% | [2] -6.05% | [3] -11.6% | [4] -2.85% | [5] -11.1% | [6] -6.85%

CC1=Nc2ccccc2C12C(c1ccccc1)C(c1ccccc1)C(=O)N1c3ccccc3CC12 (configuration not stated)
inactive: [1] -2.25% | [2] -16.4% | [3] -33.6% | [4] 20.1% | [5] -14.3% | [6] -1.65%

COc1ccccc1C(O)C(C)C (configuration not stated)
inactive: [1] -17.6% | [2] -11.3% | [3] 3.9% | [4] -15.8% | [5] -5.25% | [6] -24.1%

CCCOCC[N+](C)(C)C
inactive: [1] 1.65% | [2] -21.9% | [3] 8.65% | [4] -34.5% | [5] -8.9% | [6] -8.9%

CC(/C(=N/O)c1ccccc1)N1C(=O)c2ccccc2C1=O (configuration not stated)
inactive: [1] -31.1% | [2] -12.9% | [3] -4.5% | [4] -27.1% | [5] -3.95% | [6] 5.7%

CN(C)CCN1CC2Cc3ccccc3C1c1ccccc12 (configuration not stated)
inactive: [1] 24.1% | [2] -6.5% | [3] -3.5% | [4] 28.9% | [5] 43.4% | [6] 9.1%

N=C(N)c1ccc(NC(=S)Nc2ccc(C(=N)N)cc2)cc1
inactive: [1] 43.1% | [2] 21.3% | [3] 32.1% | [4] 7.35% | [5] 16.4% | [6] 31.8%
